Assay outcomes deposited in PubChem BioAssay by National Center for Advancing Translational Sciences (NCATS).
BAZ2B inh: BAZ2B (human) inhibition; Potency, µM (series often up to 114 µM), most hits filed as inhibitors; AID 504333; AlphaScreen BAZ2B-H3K14Ac peptide displacement; 360,000 tested, 4.4% active; note: nearly all actives have a fitted effect of over 60% in size
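AlphaScreen luminescence quantifies BAZ2B engagement of H3K14Ac peptide; the protein and biotinylated peptide are both at 50 nM final, buffer PBS pH 7.4 with 0.01% Tween-20, all steps at room temperature.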
HP1b chromo inh: HP1-beta chromodomain-methylated histone interaction inhibition. P83916. AlphaScreen HP1-beta / biotin-H3K9me3 peptide binding. Potency, µM (doses to about 114 µM), actives largely listed as inhibitors. 390,000 tested, 0.56% active. AID 540317; note: nearly all actives have a fitted effect of over 70% in size
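HP1-beta protein (50 nM final) preincubated 30 min at room temperature with biotinylated H3(1-18)K9me3 peptide (50 nM) in PBS pH 7.4, 0.01% Tween-20, then compound added for 30 min. AlphaScreen streptavidin donor/nickel chelate acceptor beads (10 ug/mL final), 30 min dark, luminescence read.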
Sfp inh: blocks B. subtilis Sfp PPTase activity | Biochemical Sfp PPTase activity, qHTS | 310,000 tested, 3.5% active | Potency, µM, usual class: inhibitors | Q9F4F7;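 note: the enzyme is Sfp with the accession as filed and its product quenches rhodamine fluorescence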
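Step 1, compound plus 15 nM Sfp-PPTase, 15 min, room temperature. Step 2, add rhodamine-CoA (5 uM) and BHQ-2-YbbR (12.5 uM). Step 3, read 525/598 nm fluorescence at 0 and 30 min.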
JMJD2A Tudor: blocks the human JMJD2A Tudor domain. 390,000 tested, 4.4% active. Potency, µM (series often up to 114 µM), actives largely listed as inhibitors. O75164. AID 504339. AlphaScreen JMJD2A-Tudor / H3K4me3 peptide binding; note: nearly all actives have a fitted effect of over 50% in size
Target sequence (O75164 whole entry, looked up, the tested form may be a part): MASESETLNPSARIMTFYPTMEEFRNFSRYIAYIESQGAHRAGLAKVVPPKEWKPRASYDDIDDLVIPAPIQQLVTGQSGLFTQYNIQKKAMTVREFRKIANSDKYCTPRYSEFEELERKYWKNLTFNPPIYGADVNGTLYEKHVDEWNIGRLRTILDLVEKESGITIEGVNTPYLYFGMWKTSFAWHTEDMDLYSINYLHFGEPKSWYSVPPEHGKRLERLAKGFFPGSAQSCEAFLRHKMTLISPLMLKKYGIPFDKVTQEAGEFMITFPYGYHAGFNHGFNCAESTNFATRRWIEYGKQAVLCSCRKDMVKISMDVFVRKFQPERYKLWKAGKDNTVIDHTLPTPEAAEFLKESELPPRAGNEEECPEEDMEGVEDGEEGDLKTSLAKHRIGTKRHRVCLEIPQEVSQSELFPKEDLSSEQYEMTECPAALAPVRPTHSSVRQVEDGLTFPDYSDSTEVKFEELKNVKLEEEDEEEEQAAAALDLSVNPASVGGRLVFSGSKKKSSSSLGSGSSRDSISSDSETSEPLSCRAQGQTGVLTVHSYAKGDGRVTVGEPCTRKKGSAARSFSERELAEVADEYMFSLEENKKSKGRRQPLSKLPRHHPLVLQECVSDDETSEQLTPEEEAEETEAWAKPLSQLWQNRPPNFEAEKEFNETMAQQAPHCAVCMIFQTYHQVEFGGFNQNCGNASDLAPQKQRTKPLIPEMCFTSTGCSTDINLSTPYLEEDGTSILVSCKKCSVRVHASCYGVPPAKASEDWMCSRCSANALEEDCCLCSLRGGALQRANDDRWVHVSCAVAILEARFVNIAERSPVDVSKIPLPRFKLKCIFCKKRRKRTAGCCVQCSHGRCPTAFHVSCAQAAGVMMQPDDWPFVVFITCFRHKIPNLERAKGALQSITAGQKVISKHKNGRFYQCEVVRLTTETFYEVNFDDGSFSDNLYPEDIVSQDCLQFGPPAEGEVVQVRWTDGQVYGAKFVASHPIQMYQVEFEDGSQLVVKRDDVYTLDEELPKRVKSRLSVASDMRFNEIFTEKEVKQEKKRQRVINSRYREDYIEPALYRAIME
L3MBTL1 block: inhibitors of human L3MBTL1; 230,000 tested, 0.66% active; Potency, µM (doses to about 57.1 µM), most hits filed as inhibitors; AlphaScreen L3MBTL1–H3K9me1 peptide binding; Q9Y468; note: nearly all actives have a fitted effect of over 60% in size
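AlphaScreen assay: L3MBTL1 (50 nM final) was preincubated 30 min at room temperature with biotinylated H3(1-15)K9me1 peptide (75 nM final), then 30 min with library compounds; streptavidin donor and nickel chelate acceptor beads (10 ug/mL final) added, 30 min dark.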
G9a block: G9a (human) methyltransferase inhibition; Q96KQ7; G9a H3K9 monomethylation, AlphaScreen, 2 h; Potency, µM (doses to about 102 µM), hits mostly inhibitors; 350,000 tested, 8.8% active; AID 504332; note: nearly all actives have a fitted effect of over 75% in size
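Compounds were preincubated with 20 nM G9a for 15 min, after which biotinylated H3K9 peptide (500 nM) and SAM (20 uM) started a 2 h room-temperature reaction. Monomethylated product was quantified by antibody-based AlphaScreen chemiluminescence.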
Hits are given with their value; i = inactive; ? = inconclusive; nt = no result given; ! = not active in a repeat; [ ] = another dose, or the depositor's remark. Only some compounds are listed: those with a hit (about 12% of all), similar ones and a draw of the others. Calls come from the whole dose curve; as a rule, active = well fitted curve in the direction sought with a large enough effect; inconclusive = small, poorly fitted or top-dose-only effect, or another doubt; inactive = no such curve, though single readings can be large; an effect the other way counts as inactive or inconclusive.

SMILES	BAZ2B inh	HP1b chromo inh	Sfp inh	JMJD2A Tudor	L3MBTL1 block	G9a block
CN(C(=O)CSc1nc2ccccc2n1CC(=O)N(C)C1CCCCC1)c1ccc(F)cc1	i	i	nt	i	nt	i
COC(=O)C(C(=O)OC)C1c2ccccc2C=C(C)N1C(=O)OC (stereo not drawn)	nt	nt	i	nt	nt	nt
CN(Cc1ccc(Cl)cc1Cl)C(=O)CN1C(=O)NC2(CCCC2)C1=O	i	i	nt	i	i	35.5µM
CCN(CC)CCC(=O)N1c2ccccc2Sc2ccc(Cl)cc21	i	i	i	i	i	i[12.7 µM]
CCN(CC)CCN(C(=O)c1ccc(C(=O)c2ccccc2)cc1)c1nc2ccc(OC)cc2s1	?	i	i	?	nt	45µM
O=C(CSc1ncccn1)NCc1ccccc1	i	i	i	i	i	i
Cc1ccccc1C1=C/C(=C(\SS/C(C(=O)c2ccc(OCC(=O)O)c(Cl)c2Cl)=C2\C=C(c3ccccc3C)SS2)C(=O)c2ccc(OCC(=O)O)c(Cl)c2Cl)SS1	nt	20µM	nt	28µM	nt	nt
Cc1ccc2oc3c(c(=O)c2c1)C(c1cccc(Cl)c1)N(CCCN1CCOCC1)C3=O (stereo not drawn)	i	i	i	i	i	50.1µM
Cc1nc2ccc(S(=O)(=O)Nc3cc(-c4nc5cccnc5s4)ccc3C)cc2s1	i	i	i	i	i	50µM
COc1ccc(-c2nc(CS(=O)CC(=O)NCCC3=CCCCC3)c(C)o2)cc1 (stereo not drawn)	i	i	?	i	i	79.4µM
O=C(COC(=O)c1cc(-c2ccc(Cl)s2)nc2ccccc12)NCc1ccco1	i	i	13µM	i	nt	?
CC(C)(C)n1nc2c(c1NC(=O)Cc1ccc(F)cc1)CSC2	i	i	?	i	nt	44.7µM
CN(C)CCCOc1cccc(Cl)c1	79µM	?	i	18µM	i	14µM
CC(O)CC(C(=O)NNc1ccccc1)C(=O)NNc1ccccc1 (stereo not drawn)	i	i	i	i	i	3.2µM
CC(=O)NCCN=Cc1sc2ccccc2c1O	i	i	i	i	i	i[0.0925 µM]
O=C1C2CCCN2c2ccc(S(=O)(=O)N3CCOCC3)cc2N1Cc1ccccc1F (stereo not drawn)	i	i	i	i	i	nt
C=CC[C@](C)(O)c1ccccc1	nt	nt	i	nt	nt	nt
Cc1nc(N2CCN(Cc3ccc4c(c3)OCO4)CC2)nc2c1C(=O)CC(c1ccco1)C2 (stereo not drawn)	?	i	i	?	i	40µM
COc1ccc(OC)c2c(C)cc(N3CCN(C(=O)c4ccc(F)cc4)CC3)nc12	50.1µM	i	i	?	nt	?
COc1ccccc1/C=C/C(=O)NNC(=O)c1cc(C)oc1C	i	i	nt	i	i	i
N#Cc1ccccc1-c1ccc2ncnc(NCc3cccs3)c2c1	nt	nt	i	nt	nt	i[0.501 µM]
NC[C@@H]1O[C@H](C23CC4CC(CC(C4)C2)C3)Cc2c1ccc(O)c2O	?	i	50µM!	?	nt	16µM
CCCCCCCCCOC(=O)CNc1nc(C#N)nc(NCC(=O)OCCCCCCCCC)n1	nt	i	nt	i	nt	nt
COc1cccc(OC)c1C(=O)Nc1nc2cc3c(cc2s1)OCO3	i	i	i	i	nt	i
N=c1c2c(ncn1-c1ccccc1)Oc1ccc3ccccc3c1C2c1ccc2c(c1)OCO2 (stereo not drawn)	nt	nt	nt	44.7µM	nt	nt
SMILES	BAZ2B inh	HP1b chromo inh	Sfp inh	JMJD2A Tudor	L3MBTL1 block	G9a block
COc1ccc(/C(O)=C/C(=O)C(=O)NNC(=O)C(O)(c2ccccc2)c2ccccc2)cc1	i	i	i	79µM	i	i
CCOC(=O)c1[nH]c2ccc(OC)cc2c1NC(=O)c1ccc(OC)c(OC)c1	i	i	i	i	i	50.1µM
COc1cc(OC)c(NC(=O)c2c(C)oc3ncnc(N4CCCCC4)c23)cc1Cl	i	i	nt	i	nt	i
O=c1cc2oc3cc(O)c(O)cc3c(-c3ccccc3O)c-2cc1O	7.9µM	14µM	79µM	4µM	0.79µM	16µM
O=C(Nc1cccc2nsnc12)c1cccs1	i	i	i	i	i	i
CCc1nnc(NS(=O)(=O)c2ccc(NC(=O)c3ccc(S(=O)(=O)N(CC)CC)cc3)cc2)s1	i	i	i	i	nt	i
COc1cccc(NC(=O)CCc2nc(-c3cc(OC)c(OC)c(OC)c3)no2)c1	i	i	nt	i	nt	i
COc1cccc(-c2csc(-c3c(N)c(C(=O)c4ccccc4)n4ccccc34)n2)c1	i	i	nt	i	nt	i
COc1ccc(OC)c(NC(=S)N(CCc2c(C)[nH]c3ccccc23)Cc2cccs2)c1	?	i	i	?	i	56µM
CCOC(=O)c1cc2c(=O)n3ccccc3nc2n(CCOC)c1=NC(=O)c1cc2ccccc2o1	i	i	nt	i	nt	i
COc1ccc(OCC(=O)NC2CCCCCCC2)cc1	i	i	i	i	nt	i
CCc1cccc2cc(C(O)CNC(C)(C)C)oc12 (stereo not drawn)	nt	nt	i	nt	nt	nt
O=C(c1cccc(F)c1)N1CCC2(CCCN(C(c3ccccc3)c3ccccc3)C2)CC1	nt	nt	?	nt	nt	i[12.7 µM]
